Rows were chosen to be rich in hits. Some 8.1% of all compounds tested hit in one or more screens of this group.
SW480 rerep: DNA re-replication induction in SW480 cells; hit rate 1.8% among 340,000; SW480 DNA re-replication, Hoechst DNA content imaging, 48 h; AID 624297; Potency, µM (top dose mostly 46.1 µM), most hits filed as activators; further: nearly all actives have a fitted effect of over 55% in size
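Image-based DNA-content assay: after two days of treatment, nuclei were labelled with the DNA dye Hoechst and imaged, and hits were compounds raising the count of nuclei showing high fluorescence intensity.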
KB-3-1 tox: KB-3-1 parental cell cytotoxicity; KB-3-1 viability, CellTiter-Glo ATP luminescence, 72 h; Potency, µM (highest dose often 46.1 µM), actives largely listed as cytotoxic; hit rate 1.4% among 400,000; AID 1347075; further: nearly all actives have a fitted effect of over 60% in size
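Cells are dispensed, compounds pinned in, plates held at 37 °C for 72 h, then CellTiter-Glo is added and luminescence read after 10 minutes. Cell line: parental KB-3-1 in phenol-red-free DMEM, 10% FBS.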
ELG1 DNA repair: inhibitors of ELG1-dependent DNA repair in HEK293T cells | HEK293T ELG1-luciferase reporter, luminescence, 16 h; DNA damage induced by 5-fluorouridine | Potency, µM (titrated, usually from 46.1 µM), most hits filed as inhibitors | hit rate 2.3% among 330,000; further: nearly all actives have a fitted effect of over 55% in size
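DMSO vehicle served as the neutral condition. Each well held 2,000 cells given 5-fluorouridine plus compound; after 16 hr at 37 °C/5% CO2, ONE-Glo was added and luciferase measured 30 min later.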
KB-V1 cytotox: KB-V1 MDR subline cytotoxicity; KB-V1 MDR cells viability, CellTiter-Glo, 72 h; Potency, µM (top dose mostly 46.1 µM), hits mostly cytotoxic; hit rate 3.4% among 400,000; further: nearly all actives have a fitted effect of over 60% in size
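Following 72 h at 37 degrees C with compound, KB-V1 cell viability was read by CellTiter-Glo luminescence, medium being phenol-red-free DMEM plus 10% FBS; concentration-response parameters came from normalized, curve-fitted qHTS data.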
MCF10A rereplic: induces DNA re-replication in MCF 10a normal breast cells; MCF 10A DNA re-replication, Hoechst nuclear intensity, 48 h; Potency, µM (highest dose often 46.1 µM), hits mostly activators; hit rate 2.9% among 350,000; further: nearly all actives have a fitted effect of over 50% in size
A number is an active result; i = inactive; ? = inconclusive; nt = no result given; [ ] = another dose, or the depositor's remark. The call rests on the fitted dose curve; in most records, active means well fitted curve in the direction sought with a large enough effect; inconclusive means small, poorly fitted or top-dose-only effect, or another doubt; inactive means no such curve, though single readings can be large; an effect the other way counts as inactive or inconclusive.

SMILES	SW480 rerep	KB-3-1 tox	ELG1 DNA repair	KB-V1 cytotox	MCF10A rereplic
CCn1cc2nc(SCc3cccc(C(F)(F)F)c3)n(Cc3ccc(OC)cc3)c(=O)c2n1	nt	i	nt	18µM	nt
Cc1sc(NC(=O)CSc2ncn(-c3ccccc3)n2)nc1-c1ccccc1	i	?	?	23µM	i
Cc1ccc(S(=O)(=O)N2c3cc(C)ccc3OCC2C(C)(C)C)cc1 (stereo not given)	?	?	i	?	16µM
CCCCC(=O)NC(c1ccc(OC)c(OC)c1)c1c(O)ccc2ccccc12 (stereo not given)	i	i	i	15µM	i
Cc1cccc(NC(=O)CSc2c(C)cnc3c2c(=O)n(C)c(=O)n3C)c1C	nt	i	nt	i	nt
O=C1/C(=C/c2ccc(Br)cc2)Oc2cc(O)ccc21	?	i	?	?	15µM
CCOC(=O)C1(C)CCCN(C(=O)c2cccnc2)C1 (stereo not given)	nt	i	nt	i	nt
CCn1c(SCC(=O)Nc2ccc(F)cc2)nc2ccccc2c1=O	i	i	i	i	i
Oc1ccc(CN2CCC(Cc3ccccc3)CC2)c2cccnc12	2.91µM	23.1µM	i	?	?
CCn1c(COc2ccc(C)cc2)nnc1SCC(=O)Nc1cc(OC)ccc1OC	i	i	?	?	i
CC1=Nc2cc(C(=O)NCCCN3CCN(C)CC3)ccc2Sc2ccc(C)cc21	i	i	i	i	?
COc1ccc(C(=O)NCC(c2cccnc2)N2CCc3ccccc32)cc1 (stereo not given)	nt	i	nt	i	nt
Cc1ccc(N2CCN(/N=C/c3ccncc3)CC2)cc1	i	i	18µM	i	i
COc1ccccc1N1CCN(Cc2ccc(OC)c(OC)c2OC)CC1	i	i	?	i	i
Cc1ccc2c(C)ccnc2c1	nt	i	nt	i	nt
c1ccc(-c2nnc(-c3c[nH]c4ccccc34)nc2-c2ccccc2)cc1	i	i	23.1µM	i	i
O=C(Cc1nc2ccccc2[nH]c1=O)c1ccccc1	i	?	?	i	21µM
COc1cc2c(=O)n(Cc3ccccc3Cl)c(=O)n(CC(=O)Nc3ccc(C)c(C)c3)c2cc1OC	nt	i	nt	i	nt
Oc1cc(-c2cccnc2)cc2cccnc12	?	?	?	?	10.3µM
O=C(Cc1ccccc1)N/N=C/c1cc(Br)cc(Br)c1O	4.11µM	?	6.51µM	i	7.31µM
CCOC(=O)c1c(Nc2cc(C)cc(C)c2)nnc(-c2ccccc2)c1-c1ccccc1	nt	i	nt	i	nt
COc1ccc(C2=Nn3c(nnc3-c3ccccc3F)SC2)cc1OC1CCOC1 (stereo not given)	10µM	2.1µM	i	21µM	?
CC(C(=O)Nc1ccc(N2CCOCC2)cc1)N1C(=O)NC(C)(C)C1=O (stereo not given)	i	i	i	i	i
CC1CCCC(C)N1C(=O)COC(=O)c1cccc(S(=O)(=O)N(C)c2ccccc2)c1 (stereo not given)	i	i	i	i	i
CCOC(=O)N1CCN(C2=C(NS(=O)(=O)c3ccc(NC(C)=O)cc3)C(=O)c3ccccc3C2=O)CC1	?	i	i	i	?
CN(C)c1cccc(F)c1C(=O)NC(=O)Nc1ccc(Cl)cc1	?	3.7µM	nt	1.8µM	10µM
CC(=O)Nc1cc(C(=O)N2CCc3ccccc3C2)ccc1Sc1ccc(C)cc1	i	i	i	?	21µM
C=CCn1c(COc2ccccc2F)nnc1SCC(=O)Nc1cc2oc3ccccc3c2cc1OC	i	?	i	?	i
NCCCNc1ncnc2ccc(-c3ccc4c(c3)OCO4)cc12	nt	?	nt	i	nt

Screening results as filed in PubChem BioAssay.
